Results on one sequence are retold here after publication PMC7862700, “An all-to-all approach to the identification of sequence-specific readers for epigenetic DNA modifications on cytosine”.

Holding throughout (assay): DAPPL (digital affinity profiling via proximity ligation, sequencing); 10 mM Tris-HCl pH 7.5, 50 mM NaCl, 1 mM DTT, 4% glycerol, room temperature, 30 min; GST-TFs on glutathione beads, 16-mer random dsDNA library, 0.1% formaldehyde crosslink after washing; high values mean tight binding
One experiment addresses T1, FEV (Homo sapiens, UniProt Q99581 1-238).
T1 sequence: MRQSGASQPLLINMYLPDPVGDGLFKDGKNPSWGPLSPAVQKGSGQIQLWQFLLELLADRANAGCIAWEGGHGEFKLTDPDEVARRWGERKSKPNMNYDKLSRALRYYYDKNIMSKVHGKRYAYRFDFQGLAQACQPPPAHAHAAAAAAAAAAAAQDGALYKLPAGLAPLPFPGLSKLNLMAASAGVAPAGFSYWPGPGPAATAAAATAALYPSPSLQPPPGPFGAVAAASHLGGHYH
The conditions noted are these: protein: recombinant; tags: N-terminal GST; dsDNA, one strand shown. A digest of the protocol: (§1)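 GST fusions of human transcription factors were expressed in yeast and captured with glutathione beads. Once given DNA barcodes and pooled alongside a tag-only sample, they were incubated for 30 min at room temperature with 200 nmole of a random double-stranded 16-mer DNA library in Tris/NaCl/DTT/glycerol buffer, then washed, crosslinked (0.1% formaldehyde), proximity-ligated, PCR-amplified and sequenced on an Illumina NextSeq500. The binding signal of each hexamer is its read frequency for a factor divided by its frequency for the tag-only sample.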

The target in the next experiment is ETV5 (Homo sapiens, UniProt P41161 1-510). The conditions noted are these: protein: recombinant; tags: N-terminal GST; dsDNA, one strand shown. An outline of the steps:
as §1

In a further experiment the target is HSF1 (Homo sapiens, UniProt Q00613 1-529). Conditions: protein: recombinant; tags: N-terminal GST; chain copies: 3; dsDNA, one strand shown. An outline of the steps:
as §1

The next experiment concerns the target T2, SPIC (Homo sapiens, UniProt Q8N5J4 1-248).
T2 sequence: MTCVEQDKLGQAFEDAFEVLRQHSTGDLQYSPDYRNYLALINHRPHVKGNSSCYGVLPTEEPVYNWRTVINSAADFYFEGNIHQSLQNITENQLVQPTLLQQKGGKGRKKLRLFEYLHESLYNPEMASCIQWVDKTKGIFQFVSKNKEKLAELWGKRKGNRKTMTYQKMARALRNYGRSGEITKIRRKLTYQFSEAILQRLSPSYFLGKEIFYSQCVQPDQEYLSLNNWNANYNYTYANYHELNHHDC
The conditions noted are these: protein: recombinant; tags: N-terminal GST; dsDNA, one strand shown. An outline of the steps: as §1

The target of another experiment is ELF4 (Homo sapiens, UniProt Q99607 1-663). The conditions noted are these: protein: recombinant; tags: N-terminal GST; dsDNA, one strand shown. An outline of the steps:
as §1

A further experiment deals with T3, ELK4 (Homo sapiens, UniProt P28324-2 1-405).
T3 sequence: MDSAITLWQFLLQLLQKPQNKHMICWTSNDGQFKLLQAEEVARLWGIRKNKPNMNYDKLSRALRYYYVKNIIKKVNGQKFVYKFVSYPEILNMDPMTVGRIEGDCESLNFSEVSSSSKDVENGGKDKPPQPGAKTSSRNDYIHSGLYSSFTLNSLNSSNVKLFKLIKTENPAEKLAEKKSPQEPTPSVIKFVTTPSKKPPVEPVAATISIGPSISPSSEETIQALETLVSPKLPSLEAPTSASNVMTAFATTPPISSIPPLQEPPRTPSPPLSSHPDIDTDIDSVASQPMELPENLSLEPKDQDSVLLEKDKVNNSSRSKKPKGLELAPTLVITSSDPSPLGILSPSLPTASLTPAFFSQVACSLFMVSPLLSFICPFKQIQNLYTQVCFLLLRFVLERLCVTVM
Conditions: protein: recombinant; tags: N-terminal GST; dsDNA, one strand shown. A digest of the protocol:
as §1

Another experiment addresses T4, ETV2 (Homo sapiens, UniProt O00321 1-342).
T4 sequence: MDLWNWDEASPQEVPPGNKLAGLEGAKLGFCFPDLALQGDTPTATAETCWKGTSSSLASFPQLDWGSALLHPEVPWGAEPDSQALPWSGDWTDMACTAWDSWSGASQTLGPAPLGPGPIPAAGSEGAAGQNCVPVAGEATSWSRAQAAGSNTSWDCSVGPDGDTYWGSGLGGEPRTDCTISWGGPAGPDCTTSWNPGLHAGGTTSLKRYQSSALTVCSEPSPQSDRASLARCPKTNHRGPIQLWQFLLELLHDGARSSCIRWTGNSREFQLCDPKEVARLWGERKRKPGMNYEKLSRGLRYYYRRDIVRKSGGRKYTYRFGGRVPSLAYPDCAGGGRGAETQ
Conditions: protein: recombinant; tags: N-terminal GST; dsDNA, one strand shown. An outline of the steps: as §1

The target in a further experiment is T5, ELF3 (Homo sapiens, UniProt P78545 1-371).
T5 sequence: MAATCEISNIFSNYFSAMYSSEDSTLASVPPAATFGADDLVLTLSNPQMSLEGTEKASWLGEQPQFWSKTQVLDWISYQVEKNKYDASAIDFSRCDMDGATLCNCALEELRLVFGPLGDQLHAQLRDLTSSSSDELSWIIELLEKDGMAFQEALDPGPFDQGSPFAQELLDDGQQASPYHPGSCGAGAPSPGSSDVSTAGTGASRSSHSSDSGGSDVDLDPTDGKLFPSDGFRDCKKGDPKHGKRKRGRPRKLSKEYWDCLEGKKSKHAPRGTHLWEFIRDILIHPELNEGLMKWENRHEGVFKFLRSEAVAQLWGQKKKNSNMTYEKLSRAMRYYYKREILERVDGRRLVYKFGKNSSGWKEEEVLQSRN
The conditions noted are these: protein: recombinant; tags: N-terminal GST; dsDNA, one strand shown. A digest of the protocol:
as §1

The target in the next experiment is CRX (Homo sapiens, UniProt O43186 1-299). Conditions: protein: recombinant; tags: N-terminal GST; dsDNA, one strand shown. A digest of the protocol:
as §1

A further experiment addresses ETV1 (Homo sapiens, UniProt P50549 1-477). The conditions noted are these: protein: recombinant; tags: N-terminal GST; dsDNA, one strand shown. A digest of the protocol: as §1
In a further experiment the target is T6, ERF (Homo sapiens, UniProt P50548 1-548).
T6 sequence: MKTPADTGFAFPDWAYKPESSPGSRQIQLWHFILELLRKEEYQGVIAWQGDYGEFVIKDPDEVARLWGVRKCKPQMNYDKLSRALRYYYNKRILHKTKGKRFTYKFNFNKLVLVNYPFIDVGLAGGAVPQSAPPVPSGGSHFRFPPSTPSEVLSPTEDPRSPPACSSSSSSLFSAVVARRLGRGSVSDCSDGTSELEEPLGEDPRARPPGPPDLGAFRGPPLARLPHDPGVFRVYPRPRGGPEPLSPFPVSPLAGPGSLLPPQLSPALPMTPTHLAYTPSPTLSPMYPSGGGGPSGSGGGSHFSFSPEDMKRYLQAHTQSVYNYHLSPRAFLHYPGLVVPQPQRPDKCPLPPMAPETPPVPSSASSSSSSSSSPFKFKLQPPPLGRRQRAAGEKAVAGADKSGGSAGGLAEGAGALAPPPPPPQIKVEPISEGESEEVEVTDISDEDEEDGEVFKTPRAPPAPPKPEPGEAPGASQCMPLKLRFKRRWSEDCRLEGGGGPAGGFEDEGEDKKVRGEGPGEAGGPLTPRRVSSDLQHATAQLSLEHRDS
The conditions noted are these: protein: recombinant; tags: N-terminal GST; dsDNA, one strand shown. An outline of the steps:
as §1

In the next experiment the target is T7, ETV3L (Homo sapiens, UniProt Q6ZN32 1-361).
T7 sequence: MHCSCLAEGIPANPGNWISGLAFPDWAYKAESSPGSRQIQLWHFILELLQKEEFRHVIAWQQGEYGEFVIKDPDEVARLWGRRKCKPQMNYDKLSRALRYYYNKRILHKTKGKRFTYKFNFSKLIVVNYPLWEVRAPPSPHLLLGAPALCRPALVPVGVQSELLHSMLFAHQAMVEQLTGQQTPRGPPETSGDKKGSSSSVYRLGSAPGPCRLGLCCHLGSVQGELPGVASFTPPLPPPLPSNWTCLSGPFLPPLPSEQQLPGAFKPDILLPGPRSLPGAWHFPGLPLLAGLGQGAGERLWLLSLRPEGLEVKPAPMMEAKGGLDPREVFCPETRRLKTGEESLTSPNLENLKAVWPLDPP
The conditions noted are these: protein: recombinant; tags: N-terminal GST; dsDNA, one strand shown. An outline of the steps: as §1

The next experiment has as its target T8, ETS2 (Homo sapiens, UniProt P15036 1-469).
T8 sequence: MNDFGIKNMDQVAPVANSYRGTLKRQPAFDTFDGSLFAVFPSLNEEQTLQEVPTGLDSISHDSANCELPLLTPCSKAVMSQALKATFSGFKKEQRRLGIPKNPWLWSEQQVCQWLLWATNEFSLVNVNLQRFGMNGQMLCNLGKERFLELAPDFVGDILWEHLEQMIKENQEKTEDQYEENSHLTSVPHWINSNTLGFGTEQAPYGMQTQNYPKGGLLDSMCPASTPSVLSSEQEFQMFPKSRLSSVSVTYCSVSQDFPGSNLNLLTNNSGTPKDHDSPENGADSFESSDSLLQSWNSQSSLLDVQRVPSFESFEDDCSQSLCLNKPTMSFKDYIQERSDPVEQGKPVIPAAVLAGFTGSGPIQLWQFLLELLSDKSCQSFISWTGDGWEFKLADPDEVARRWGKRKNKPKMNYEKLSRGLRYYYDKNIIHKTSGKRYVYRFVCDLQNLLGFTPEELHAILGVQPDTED
The conditions noted are these: protein: recombinant; tags: N-terminal GST; dsDNA, one strand shown. An outline of the steps:
as §1

The next experiment has as its target T9, SPDEF (Homo sapiens, UniProt O95238 1-335).
T9 sequence: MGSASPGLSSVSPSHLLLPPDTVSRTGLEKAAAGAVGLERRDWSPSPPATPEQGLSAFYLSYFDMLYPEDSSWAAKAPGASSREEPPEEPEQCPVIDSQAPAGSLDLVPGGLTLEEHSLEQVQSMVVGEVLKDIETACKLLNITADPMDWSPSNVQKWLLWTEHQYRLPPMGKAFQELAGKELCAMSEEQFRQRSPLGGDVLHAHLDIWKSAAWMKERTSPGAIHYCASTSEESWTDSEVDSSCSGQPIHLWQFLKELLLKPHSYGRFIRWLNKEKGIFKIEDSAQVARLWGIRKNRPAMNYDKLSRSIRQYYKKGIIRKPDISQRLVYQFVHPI
Conditions: protein: recombinant; tags: N-terminal GST; dsDNA, one strand shown. An outline of the steps:
as §1

For another experiment, the target named is T10, ETV7 (Homo sapiens, UniProt Q9Y603 1-341).
T10 sequence: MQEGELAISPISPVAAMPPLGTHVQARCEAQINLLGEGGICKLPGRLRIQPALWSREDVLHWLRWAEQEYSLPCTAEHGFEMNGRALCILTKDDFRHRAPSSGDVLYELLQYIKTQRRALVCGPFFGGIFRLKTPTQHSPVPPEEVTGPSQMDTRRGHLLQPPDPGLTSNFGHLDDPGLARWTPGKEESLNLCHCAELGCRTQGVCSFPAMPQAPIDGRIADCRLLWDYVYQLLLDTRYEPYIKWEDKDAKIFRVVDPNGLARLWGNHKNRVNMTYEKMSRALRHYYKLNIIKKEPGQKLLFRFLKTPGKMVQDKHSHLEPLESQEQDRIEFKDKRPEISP
Conditions: protein: recombinant; tags: N-terminal GST; dsDNA, one strand shown. A digest of the protocol:
as §1

Another experiment concerns the target T11, ELF5 (Homo sapiens, UniProt Q9UKW6-2 1-255).
T11 sequence: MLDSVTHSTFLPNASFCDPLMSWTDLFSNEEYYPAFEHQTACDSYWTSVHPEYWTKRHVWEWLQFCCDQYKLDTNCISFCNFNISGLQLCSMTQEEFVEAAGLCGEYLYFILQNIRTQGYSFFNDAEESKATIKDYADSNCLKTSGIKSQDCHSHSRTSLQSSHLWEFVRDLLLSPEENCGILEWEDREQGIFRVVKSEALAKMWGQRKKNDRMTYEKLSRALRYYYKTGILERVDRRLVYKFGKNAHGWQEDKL
The conditions noted are these: protein: recombinant; tags: N-terminal GST; dsDNA, one strand shown. An outline of the steps:
as §1

The target of the next experiment is T12, ETV3 (Homo sapiens, UniProt P41162-2 1-143).
T12 sequence: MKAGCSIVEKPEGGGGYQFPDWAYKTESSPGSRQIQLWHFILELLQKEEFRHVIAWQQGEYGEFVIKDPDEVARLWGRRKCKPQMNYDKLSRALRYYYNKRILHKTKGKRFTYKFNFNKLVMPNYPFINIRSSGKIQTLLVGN
Conditions: protein: recombinant; tags: N-terminal GST; dsDNA, one strand shown. A digest of the protocol: as §1

For another experiment, the target named is ETV6 (Homo sapiens, UniProt P41212 1-452). Conditions: protein: recombinant; tags: N-terminal GST; dsDNA, one strand shown. A digest of the protocol: as §1
Chain of ETV6 (P41212 whole entry): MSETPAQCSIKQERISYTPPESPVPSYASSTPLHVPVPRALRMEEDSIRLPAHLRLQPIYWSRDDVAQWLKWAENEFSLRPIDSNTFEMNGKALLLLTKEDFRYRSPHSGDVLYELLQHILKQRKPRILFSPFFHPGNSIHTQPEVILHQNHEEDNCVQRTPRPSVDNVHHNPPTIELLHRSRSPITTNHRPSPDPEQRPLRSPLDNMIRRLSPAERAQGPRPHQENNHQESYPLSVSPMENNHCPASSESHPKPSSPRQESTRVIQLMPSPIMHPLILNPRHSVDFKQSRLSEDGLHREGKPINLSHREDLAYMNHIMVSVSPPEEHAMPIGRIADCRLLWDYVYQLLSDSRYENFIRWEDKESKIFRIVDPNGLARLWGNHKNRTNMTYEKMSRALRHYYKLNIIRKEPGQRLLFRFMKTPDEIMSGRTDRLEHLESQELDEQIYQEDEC

Chain of ETV5 (P41161 whole entry): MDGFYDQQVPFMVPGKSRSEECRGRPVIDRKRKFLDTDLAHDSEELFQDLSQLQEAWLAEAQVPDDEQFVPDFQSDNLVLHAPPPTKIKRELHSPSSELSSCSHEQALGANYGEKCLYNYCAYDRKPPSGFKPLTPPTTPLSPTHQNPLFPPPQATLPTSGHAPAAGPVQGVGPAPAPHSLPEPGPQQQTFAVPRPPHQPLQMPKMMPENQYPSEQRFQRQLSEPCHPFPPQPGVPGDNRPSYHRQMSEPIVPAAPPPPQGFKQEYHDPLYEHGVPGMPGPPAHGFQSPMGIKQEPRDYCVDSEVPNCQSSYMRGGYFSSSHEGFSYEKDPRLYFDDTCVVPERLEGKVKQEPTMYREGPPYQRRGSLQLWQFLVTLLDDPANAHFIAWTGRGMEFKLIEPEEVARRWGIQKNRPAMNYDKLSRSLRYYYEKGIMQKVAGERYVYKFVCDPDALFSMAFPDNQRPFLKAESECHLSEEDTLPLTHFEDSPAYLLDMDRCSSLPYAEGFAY
Chain of ETV1 (P50549 whole entry): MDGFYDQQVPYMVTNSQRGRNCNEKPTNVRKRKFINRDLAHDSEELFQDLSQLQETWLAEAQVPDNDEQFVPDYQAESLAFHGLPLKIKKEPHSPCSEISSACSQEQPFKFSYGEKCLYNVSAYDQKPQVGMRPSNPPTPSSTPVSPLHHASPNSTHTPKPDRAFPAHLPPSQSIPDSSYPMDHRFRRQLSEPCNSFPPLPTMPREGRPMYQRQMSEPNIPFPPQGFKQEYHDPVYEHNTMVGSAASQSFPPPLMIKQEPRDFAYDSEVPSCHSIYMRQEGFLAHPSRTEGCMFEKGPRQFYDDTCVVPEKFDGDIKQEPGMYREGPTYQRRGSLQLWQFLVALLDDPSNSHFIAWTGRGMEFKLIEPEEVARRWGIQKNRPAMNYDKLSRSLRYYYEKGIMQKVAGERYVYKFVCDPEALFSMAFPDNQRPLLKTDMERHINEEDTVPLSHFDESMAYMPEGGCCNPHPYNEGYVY
Chain of ELF4 (Q99607 whole entry): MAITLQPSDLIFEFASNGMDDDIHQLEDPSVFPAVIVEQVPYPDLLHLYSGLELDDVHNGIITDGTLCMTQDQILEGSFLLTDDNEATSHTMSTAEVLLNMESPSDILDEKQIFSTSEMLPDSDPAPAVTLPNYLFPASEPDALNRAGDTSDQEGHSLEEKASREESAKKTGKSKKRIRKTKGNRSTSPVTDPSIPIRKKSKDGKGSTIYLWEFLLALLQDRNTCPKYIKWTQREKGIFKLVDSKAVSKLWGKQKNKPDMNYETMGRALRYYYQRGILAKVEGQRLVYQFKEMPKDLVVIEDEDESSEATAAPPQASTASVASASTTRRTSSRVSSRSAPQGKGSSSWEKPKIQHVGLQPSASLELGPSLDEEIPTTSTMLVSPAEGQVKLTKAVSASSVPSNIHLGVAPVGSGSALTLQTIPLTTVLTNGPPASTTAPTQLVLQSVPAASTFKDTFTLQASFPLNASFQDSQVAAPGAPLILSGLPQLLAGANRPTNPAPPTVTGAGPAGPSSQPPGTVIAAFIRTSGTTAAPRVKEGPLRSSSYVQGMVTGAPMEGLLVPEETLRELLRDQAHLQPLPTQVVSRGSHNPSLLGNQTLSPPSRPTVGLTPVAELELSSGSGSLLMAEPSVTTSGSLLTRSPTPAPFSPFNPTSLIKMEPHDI
Chain of HSF1 (Q00613 whole entry): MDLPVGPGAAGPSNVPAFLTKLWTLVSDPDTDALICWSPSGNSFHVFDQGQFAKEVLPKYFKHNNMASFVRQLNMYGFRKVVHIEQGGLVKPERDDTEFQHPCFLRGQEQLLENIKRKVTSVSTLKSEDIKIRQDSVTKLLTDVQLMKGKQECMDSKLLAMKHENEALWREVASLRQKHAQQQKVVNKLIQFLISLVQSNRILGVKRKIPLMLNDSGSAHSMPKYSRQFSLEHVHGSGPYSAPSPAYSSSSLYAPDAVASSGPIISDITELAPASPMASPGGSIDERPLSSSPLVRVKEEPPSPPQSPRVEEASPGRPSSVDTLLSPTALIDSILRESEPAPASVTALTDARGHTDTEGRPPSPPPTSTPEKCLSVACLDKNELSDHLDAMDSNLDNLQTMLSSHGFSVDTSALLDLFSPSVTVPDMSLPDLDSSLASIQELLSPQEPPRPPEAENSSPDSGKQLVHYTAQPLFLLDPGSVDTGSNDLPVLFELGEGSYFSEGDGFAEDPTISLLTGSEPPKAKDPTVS
Chain of CRX (O43186 whole entry): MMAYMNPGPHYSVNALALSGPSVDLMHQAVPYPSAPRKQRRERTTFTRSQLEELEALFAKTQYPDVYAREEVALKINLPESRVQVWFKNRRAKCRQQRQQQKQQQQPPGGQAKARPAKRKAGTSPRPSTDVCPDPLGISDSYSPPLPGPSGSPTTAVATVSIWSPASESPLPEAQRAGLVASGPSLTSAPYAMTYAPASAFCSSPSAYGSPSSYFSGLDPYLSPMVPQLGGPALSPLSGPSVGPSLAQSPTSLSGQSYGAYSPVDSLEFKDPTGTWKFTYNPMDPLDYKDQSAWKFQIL

For the sequence ATATAA, the binding signal is 1.15 fold enrichment (6-mer frequency, TF over GST control) with FEV; 1.15 fold enrichment (6-mer frequency, TF over GST control) with ETV5; 1.34 fold enrichment (6-mer frequency, TF over GST control) in the experiment with HSF1; 1.1 fold enrichment (6-mer frequency, TF over GST control) with SPIC; 1.18 fold enrichment (6-mer frequency, TF over GST control) with ELF4; 1.29 fold enrichment (6-mer frequency, TF over GST control) in the experiment with ELK4. Also, the binding signal is 1.24 fold enrichment (6-mer frequency, TF over GST control) with ETV2; 1.28 fold enrichment (6-mer frequency, TF over GST control) in the experiment with ELF3; 1.68 fold enrichment (6-mer frequency, TF over GST control) in the experiment with CRX; 1.16 fold enrichment (6-mer frequency, TF over GST control) with ETV1; 1.16 fold enrichment (6-mer frequency, TF over GST control) with ERF; 1.23 fold enrichment (6-mer frequency, TF over GST control) with ETV3L. Also, the binding signal with ETS2 was 1.2 fold enrichment (6-mer frequency, TF over GST control); in the experiment with SPDEF, 1.19 fold enrichment (6-mer frequency, TF over GST control); in the experiment with ETV7 it was 1.16 fold enrichment (6-mer frequency, TF over GST control); with ELF5, 1.16 fold enrichment (6-mer frequency, TF over GST control); in the experiment with ETV3 it was 1.27 fold enrichment (6-mer frequency, TF over GST control); with ETV6, 1.25 fold enrichment (6-mer frequency, TF over GST control).
